Source: PubChem BioAssay (NCI)
The panel holds about 83,000 compounds, 20% with a hit somewhere; the sample as a whole holds those more often.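 Note: values are percent growth. 100 is the growth of untreated cells, values between 100 and 0 indicate rising inhibition; between -100 and 0 indicates cell death.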 Active and inactive are the calls of the source. Rule for the calls: active = growth percent below 10; inactive = the rest.

Each molecule was assayed on M14 melanoma (assay: NCI-60 one-dose screen, 48 h (100 = growth as untreated, 0 = no growth, -100 = all killed)). Conditions: 10 µM unless noted.
With `Cc1ccc(-c2cn(C/C=C3\C=CN(S(=O)(=O)c4ccccc4)CC3)nn2)cc1` the growth was 92.5% (inactive). `CN(C)c1ccc(-c2ccc(-c3ccc(C(=N)N)cc3)s2)cc1` was tested, and the growth was 99.8% (inactive). For `CCOC(=O)c1nn(C2CCCCO2)c2ccc(NC(=O)CN3CCOCC3)cc12` (stereo unspecified), the growth was 102% (inactive). In the case of `Cn1cc(-c2noc(-c3cn(C)c4ncc(Br)cc34)n2)c2cc(Cl)ccc21`, the growth is reported as 82.4% (inactive). `Cc1cc2c(C(C)C)c(O)c(O)c(C=NCc3ccoc3)c2c(O)c1-c1c(C)cc2c(C(C)C)c(O)c(O)c(C=NCc3ccco3)c2c1O` was tested, and the growth was 65.4% (inactive). In the case of `Cc1cccc(C[C@H](NC(=O)Nc2ccc(C)cc2F)C(=O)N[C@@H]2C(=O)N3C[C@H](O)C[C@H]3C(=O)N3CCN(C)C[C@H]3C(=O)N[C@@H](C)C(=O)N3C[C@H](C)C[C@H]3C(=O)O[C@H]2C)c1`, the growth is reported as 79.9% (inactive). `COc1cc2c(c(Br)c1N)-c1cc(Br)c(N)cc1C2=O` was tested, and the growth was 91.1% (inactive). In the case of `CCN(CC)CCSC(=O)C(O)(c1ccccc1)C1CCCC1` (stereo unspecified), the growth is reported as 128% (inactive). In the case of `CCN(CC)CCCOc1ccc2c(c1)O/C(=C\c1cccc(OC)c1)C2=O`, the growth is reported as 92.6% (inactive). In the case of `CCOC(=O)/C(C#N)=C(\C)CCc1ccccc1`, the growth is reported as 92.2% (inactive). With `O=C(CCN1CCCCC1)c1ccc(Cl)cc1` the growth was 107% (inactive). For `C[C@H]1[C@H](C)CC[C@]2(C(=O)O)CC[C@]3(C)C(=CC[C@@H]4[C@@]5(C)C/C(=C/c6ccco6)C(=O)C(C)(C)[C@@H]5CC[C@]43C)[C@H]12`, the growth was -43.6% [100 µM] (active). `Cc1ccc(NC(=O)N[C@@H](Cc2cc(F)cc(F)c2)C(=O)N[C@@H]2C(=O)N3CCC[C@H]3C(=O)N3CCOC[C@H]3C(=O)N[C@@H](C)C(=O)N3C[C@H](C)C[C@H]3C(=O)O[C@H]2C)cc1` was tested, and the growth was 26.9% (inactive). With `CCCCOC(=O)c1c(C)[nH]c(/C=C2\N=C(c3ccc[nH]3)C=C2OC)c1C` the growth was -18.6% (active). With `O=C(O)c1cn(C2CC2)c2cc(N3CCN(Cc4cc(Cl)ccc4O)CC3)c(F)cc2c1=O` the growth was 59.2% (inactive). `C[n+]1cccc(NC(=O)c2ccc3ccc4ccc(C(=O)Nc5ccc[n+](C)c5)nc4c3n2)c1` was tested, and the growth was 53.6% (inactive). For `O=c1cc(-c2ccccc2)oc2cc(OCc3cn(Cc4ccc(F)cc4)nn3)cc(O)c12`, the growth was 65.9% [100 µM] (inactive). In the case of `C=C(CC(=O)OC)C(C)=O`, the growth is reported as 119% (inactive). In the case of `O=C1/C(=C\c2cn(CC(O)CN3CCCCC3)c3ccccc23)c2ccccc2N1c1c(Cl)cccc1Cl` (stereo unspecified), the growth is reported as -81.1% (active). For `CC/C=C(\C)C(CCC)(CN=O)C(=O)OCC` (stereo unspecified), the growth was 99.3% (inactive). For `CN(C)C(=S)Sc1ccc([N+](=O)[O-])cc1[N+](=O)[O-]`, the growth was 8.95% (active).
